CFTR F508del cor = CFTR F508del correction in bronchial cells; CFBE cells, YFP halide quenching; stimulated with forskolin plus potentiator P3; % fluorescence drop versus neutral controls; activity (quench increase), % at 7.58 µM; 0.36% of 350,000 active;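 active means mean added fluorescence quench of at least 8% versus neutral control, with both replicates also reaching 8%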;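 further: cells transiently co-express mutant CFTR-F508del with the halide-sensitive YFP; corrector assay measuring rescue of mutant channel to the surface after 24 h compound exposure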
SKN-1 inh = blocks SKN-1 activity in C. elegans; AID 624304; inhibition, % at 21.8 µM; 0.49% of 360,000 active; C. elegans VP596 Pgst-4::GFP/RFP ratio, acrylamide-induced, 24 h;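 active means interference check ratio from 0.5 to 1.5 plus GFP to RFP signal ratio inhibition reaching or exceeding a fixed threshold, cut at about 30% in these data, passing the limit was not always enough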
CendR NRP1 mod = NRP-1/CendR interaction modulation; O14786; FAM-RPARPAR peptide binding to NRP-1, fluorescence polarization; inhibition, % at 25 µM; 0.85% of 360,000 active;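 active means inhibition or corrected inhibition above about 18%, plus a signal ratio from 0.5 to 1.5, limit read from the data, passing the limit was not always enough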
Target sequence (O14786 whole entry, looked up): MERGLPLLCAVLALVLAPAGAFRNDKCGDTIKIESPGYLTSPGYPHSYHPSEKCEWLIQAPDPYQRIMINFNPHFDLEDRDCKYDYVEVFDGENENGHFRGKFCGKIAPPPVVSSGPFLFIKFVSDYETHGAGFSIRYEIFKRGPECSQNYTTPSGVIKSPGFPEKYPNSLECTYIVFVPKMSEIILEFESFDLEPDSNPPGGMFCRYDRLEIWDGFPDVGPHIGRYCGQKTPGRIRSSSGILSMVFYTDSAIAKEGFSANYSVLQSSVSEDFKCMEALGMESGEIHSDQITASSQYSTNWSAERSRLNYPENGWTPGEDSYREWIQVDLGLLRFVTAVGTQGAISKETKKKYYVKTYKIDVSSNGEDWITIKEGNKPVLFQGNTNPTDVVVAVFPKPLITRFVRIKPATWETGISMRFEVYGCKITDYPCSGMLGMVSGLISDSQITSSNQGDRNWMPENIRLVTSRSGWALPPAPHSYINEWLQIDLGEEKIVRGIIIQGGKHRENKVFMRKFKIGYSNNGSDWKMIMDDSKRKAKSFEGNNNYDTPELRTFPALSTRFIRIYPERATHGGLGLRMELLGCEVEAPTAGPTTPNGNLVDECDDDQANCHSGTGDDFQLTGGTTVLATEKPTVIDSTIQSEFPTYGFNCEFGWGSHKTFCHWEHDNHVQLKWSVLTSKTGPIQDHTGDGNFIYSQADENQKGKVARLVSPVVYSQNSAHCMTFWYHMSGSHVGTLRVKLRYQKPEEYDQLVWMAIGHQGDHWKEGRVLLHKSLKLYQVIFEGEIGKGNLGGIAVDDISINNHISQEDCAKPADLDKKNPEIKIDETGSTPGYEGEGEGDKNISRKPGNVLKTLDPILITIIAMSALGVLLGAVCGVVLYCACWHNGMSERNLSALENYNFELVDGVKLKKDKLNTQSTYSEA
MPTP block = inhibitors of mitochondrial permeability transition pore; isolated mouse mitochondria, Ca2+ swelling absorbance, 30 min; inhibition, % at 10 µM; 1.4% of 360,000 active; AID 602449;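 active means inhibition of 50% or more, scaled per plate between neutral and stimulator controls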;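 further: 0% = DMSO wells given calcium and 100% = 1 mM EGTA wells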
ATG4B inh = ATG4B (human) cysteine protease inhibition; Q9Y4P1; ATG4B cleavage of LC3-PLA2, NBD-HPC fluorescence, 1 h; inhibition, % at 8.33 µM; 0.51% of 340,000 active; in the data active means inhibition above about 40%
Active calls of the source: *; . = no result shown; ! = not confirmed by another sample. Compounds with a hit are over-represented: about 2.7% of the library has one in this group of screens.

SMILES | CFTR F508del cor | SKN-1 inh | CendR NRP1 mod | MPTP block | ATG4B inh
O=S(=O)(Nc1ccc(-c2csc(-c3ccccc3)n2)cc1)c1ccc(F)cc1 | . | 2 | 1 | 7 | -12
O=C(C[C@@H]1CC[C@@H]2[C@H](COC[C@H](O)CN2Cc2nccs2)O1)NCc1ccccc1 | -3 | . | . | . | .
C[C@@H]1CN([C@H](C)CO)S(=O)(=O)c2ccc(-c3ccccc3)cc2O[C@@H]1CN(C)Cc1ccccn1 | 2 | . | . | . | .
O=C(CCN1CCCCC1)N[C@H]1CC[C@H](CCn2cc(-c3ccccc3)nn2)O[C@@H]1CO | -2 | . | . | . | .
COc1cccc2cc(-c3nc(-c4cccs4)cs3)c(=O)oc12 | . | 14 | 47* | 0 | -4
COC(=O)c1c2c(nc3ccccc13)CCC2 | . | 41* | 6 | -3 | -1
COc1ccccc1C(=O)Nc1ccc2c(c1)OC[C@@H](C)NC[C@H](C)[C@H](OC)CN(C)C2=O | -2 | . | . | . | .
Fc1ccc(-c2csc(-c3ccncc3)n2)cc1 | -2 | 70* | -14 | -1 | -4
CCn1c(Oc2ccc(F)cc2)nc2c1c(=O)n(C)c(=O)n2C | -1 | -3 | -15 | -3 | -2
C[C@H]1CN([C@@H](C)CO)S(=O)(=O)c2ccc(-c3ccc(C#N)cc3)cc2O[C@@H]1CN(C)Cc1cccc(F)c1 | 3 | . | . | . | .
O=C(Nc1ccccc1Br)C1CC(=O)N(c2ccc3c4c(cccc24)CC3)C1 (stereo not drawn) | 2 | -10 | 38* | 1 | 5
C[C@H](CO)N1C[C@H](C)[C@H](CN(C)C(=O)NC2CCCCC2)Oc2cc(C#Cc3ccc(F)cc3)ccc2S1(=O)=O | 8.2* | . | . | . | .
C[C@H]1CN([C@@H](C)CO)C(=O)Cc2cc(NS(=O)(=O)c3cccs3)ccc2O[C@H]1CN(C)Cc1ccc(C(F)(F)F)cc1 | -1 | . | . | . | .
O=C(Nc1ccccc1)N[C@H]1CC[C@H](CCNS(=O)(=O)c2ccccc2F)O[C@@H]1CO | -3 | . | . | . | .
CO[C@H]1CN(C)C(=O)c2ccc(NC(=O)c3cnccn3)cc2OC[C@H](C)NC[C@@H]1C | -2 | . | . | . | .
C=C1CCC[C@]2(C)C[C@H]3OC(=O)C(CNCCN(C)C)[C@H]3CC12 (stereo partly drawn) | -3 | 37* | 0 | 1 | -7
C[C@@H]1CN([C@@H](C)CO)S(=O)(=O)c2ccc(-c3cccc(C#N)c3)cc2O[C@H]1CN(C)Cc1ccccn1 | -2 | . | . | . | .
O=C(COC(=O)c1cccc(S(=O)(=O)N2CCOCC2)c1)Nc1ncc(C(F)(F)F)cc1Cl | . | 42* | -15 | 1 | 5
CC(=O)CSc1nnc(-c2ccc(S(=O)(=O)N3CCCC3)cc2)n1C | -3 | 1 | 25* | -1 | -5
CC(=O)NC[C@H]1[C@H](c2ccc(-c3ccccc3)cc2)[C@H](CO)N1C(=O)C1CC1 | 0 | . | . | . | .
Cn1c(-c2sc3cc(C(F)(F)F)cnc3c2-c2ccccn2)n[nH]c1=S | 3 | -4 | 25* | 0 | 2
CNC(=S)NNC(=O)c1sc2cc(C(F)(F)F)cnc2c1-c1ccccn1 | 1 | 1 | 23* | 0 | -7
O=C(O)c1ccc(NC2=C(Cl)C(=O)c3ccccc3C2=O)cc1 | -10 | 9 | 29* | 7 | -2
CN1c2ccc(Br)cc2[C@H]2[C@H](CCN2C(=O)C2CCOCC2)[C@H]1CO | 0 | . | . | . | .
O=c1oc2ccccc2cc1-c1nc(-c2cccs2)cs1 | . | -36 | 133 | 2 | 33
SMILES | CFTR F508del cor | SKN-1 inh | CendR NRP1 mod | MPTP block | ATG4B inh
CNC[C@@H]1OCCCC[C@@H](C)Oc2ccc(NC(=O)Nc3ccc4c(c3)OCO4)cc2C(=O)N([C@@H](C)CO)C[C@H]1C | 1 | . | . | . | .
O=C(COC(=O)CCc1ccc(S(=O)(=O)N2CCOCC2)cc1)Nc1ncc(C(F)(F)F)cc1Cl | . | 4 | -8 | 2 | -10
Nc1c2ccccc2nc2ccccc12 | 20* | 7 | 1 | -2 | 4
O=C(C[C@H]1C=C[C@H](NC(=O)CCN2CCCCC2)[C@@H](CO)O1)NCc1ccc(Cl)c(Cl)c1 | 1 | . | . | . | .
CCCCOC(=O)CCN1C(=O)/C(=C2\SC(=S)N(CCC(=O)OCCCC)C2=O)SC1=S | 0 | -3 | 28* | 1 | 3
O=C(C[C@@H]1CC[C@H](NS(=O)(=O)c2ccccc2)[C@@H](CO)O1)NCCN1CCCCC1 | -2 | . | . | . | .
Cc1noc(C)c1NC(=O)N(C)C[C@H]1Oc2c(NC(=O)C3CCCCC3)cccc2C(=O)N([C@@H](C)CO)C[C@@H]1C | 1 | . | . | . | .
COc1ccc(S(=O)(=O)N(C)C[C@@H]2Oc3c(NC(=O)Nc4ccc(F)cc4)cccc3C(=O)N([C@H](C)CO)C[C@H]2C)cc1 | -1 | . | . | . | .
O=C(CN1C(=O)c2ccccc2C1=O)Nc1cccc(S(=O)(=O)Nc2ccccc2Cl)c1 | . | -7 | 33* | 5 | 3
CC(C)CCn1c(Oc2ccc(Cl)cc2)nc2c1c(=O)n(C)c(=O)n2C | . | -15 | 26* | 4 | -2
COc1ccc(NC(=S)NNC(=O)CCn2cc([N+](=O)[O-])cn2)cc1 | -2 | 2 | 30* | 2 | -6
Clc1c2c(nc3ccccc13)CCC2 | 3 | -4 | -7 | 0 | 1
COc1cccc(NC(=O)C[C@H]2CC[C@H]3[C@H](COc4ccc(NC(C)=O)cc4C(=O)N3C)O2)c1 | -1 | . | . | . | .
C=C1CCC[C@]2(C)C[C@H]3OC(=O)C(CNCCN(CC)CC)[C@H]3CC12 (stereo partly drawn) | -2 | -2 | 6 | -1 | 6
C[C@@H]1CN([C@@H](C)CO)C(=O)Cc2cc(NC(=O)Nc3ccc(C(F)(F)F)cc3)ccc2O[C@H]1CN(C)C(=O)Nc1ccccc1 | 9.3* | . | . | . | .
CCS(=O)(=O)Nc1ccc2c(c1)C(=O)N(C)C[C@@H](OC)[C@@H](C)CN(C(=O)NC(C)C)[C@@H](C)CO2 | -1 | . | . | . | .
C[C@@H]1CN([C@H](C)CO)C(=O)Cc2cc(NC(=O)NC3CCCCC3)ccc2O[C@H]1CN(C)C(=O)Nc1ccc(C(F)(F)F)cc1 | -2 | . | . | . | .
c1cncc(-c2nc(-c3cccs3)cs2)c1 | . | -8 | 4 | 0 | 3
COc1cc2c(c(Br)c1N)-c1cc(Br)c(N)cc1C2=O | 8.5* | -2 | 8 | 2 | .
COc1ccc(C)cc1Nc1c2c(nc3ccccc13)CCC2 | 13* | -7 | 4 | 4 | 1
N#Cc1ncn(C2OC(CO)C(O)C2O)c1N (stereo not drawn) | 10.0* | -8 | -11 | 0 | .
O=C(CN1C(=O)c2ccccc2C1=O)Nc1cccc(Cl)c1 | 1 | 14 | -2 | 0 | 0
C[C@@H]1CN([C@H](C)CO)S(=O)(=O)c2ccc(-c3ccccc3)cc2O[C@H]1CN(C)Cc1ccccn1 | 16* | . | . | . | .
Nc1c2c(nc3ccccc13)CCCC2 | 16*! | -11 | 5 | . | -2
CNC(=S)NNC(=O)c1sc2cc(C(F)(F)F)cnc2c1-c1cccnc1 | 3 | -8 | 1 | -1 | 1
Nc1ncnc2c1ncn2[C@@H]1O[C@H](CO)[C@@H](O)[C@H]1O | 2 | 10 | 7 | 0 | -3
O=C(c1cccnc1)C1Cc2ccccc2C1=O (stereo not drawn) | 0 | 36* | 15 | -2 | 2

Compound activity (PubChem)
